From PubChem BioAssay
Nrf2 inh: Nrf2 qHTS screen for inhibitors; 2.1% of 360,000 active; A549 ARE-Fluc reporter, luciferase luminescence, 18-24 h; Potency, µM (titrated, usually from 46 µM), for inactives: at the highest dose activity change, negative = inhibition, hits mostly inhibitors; AID 504444, 2011; further: potency means the concentration at half of the fitted maximal effect; on the % scale 0 is the no-effect control and ±100 the full control effect; nearly all actives have a fitted effect of over 60% in size
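Two sequential reads on A549 ARE_Fluc cells exposed to compound for 18-24 h: a CellTiter-Fluor fluorescence read for viability, then a luciferase luminescence read for Nrf2/ARE activity.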
miR-21 act: qHTS Assay for Modulators of miRNAs and/orActivators of miR-21; Potency, µM (titrated, usually from 38.3 µM), inactives show top-dose activity change, positive = activation, usual class: activators; AID 2288, 2010; HeLa miR-21 FLuc reporter, luciferase, 48 h; 340,000 tested, under 10 active;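 further: % of control where 0% means no effect; miR-21 action dims this reporter so a rising signal means less miR-21 action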
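Using DMEM plus 10% FBS, HeLa miR-21-FLuc cells are incubated with test compounds (final up to about 40uM) for 48 hours; firefly luciferase signal is then imaged following reagent-mediated lysis.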
TCR act: Activators of T cell receptors: qHTS campaign; primary human leukocytes, anti-CD3, IL-2 HTRF, 48 h; Potency, µM (top dose mostly 9.22 µM), inactives show top-dose activation of IL-2 secretion, most hits filed as activators; 330,000 tested, under 10 active; AID 504894, 2011; further: % of control where 0% means no effect
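Using a-CD3 beads without co-stimulation, primary human leukocytes were exposed to compounds for 48 hr. An HTRF IL-2 kit measured the cytokine, with europium-to-d2 energy transfer producing emission at 665nm upon 320nm excitation.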
Nrf2 ARE act: qHTS of Nrf2 Activators; AREc32 ARE-luciferase reporter (MCF7-derived line), luminescence, 24 h; Potency, µM (top dose mostly 46.1 µM), for the others: top-dose activation, hits mostly activators; 0.31% of 410,000 active; AID 624171, 2012; further: potency means the concentration at half of the fitted maximal effect; % of control where 0% means no effect; nearly all actives have a fitted effect of over 65% in size
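Quantitative high-throughput format: AREc32 reporter cells, 1000 per well, received compound by pin transfer and were incubated 24 hr at 37 deg C, 5% CO2, before Steady-Glo luminescence detection.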
ClpP mod: qHTS Assay for Activators of ClpP | ATP-dependent Clp protease proteolytic subunit (Bacillus subtilis (strain 168)), P80244 | purified B. subtilis ClpP, FRET peptide cleavage, 20 min | Potency, µM (highest dose often 57.5 µM), without a hit: top-dose activity change, negative = active | 1.9% of 340,000 active | AID 651965, 2013; active means well fitted falling curve with a large enough effect; inconclusive means small, poorly fitted or top-dose-only effect; inactive means no such curve, though single readings can be large or run the other way; further: potency means the concentration at half of the fitted maximal effect; the source files actives as falling curves though it sought activators and does not explain the sign; nearly all actives have a fitted effect of over 65% in size
Target sequence (P80244 whole entry, looked up): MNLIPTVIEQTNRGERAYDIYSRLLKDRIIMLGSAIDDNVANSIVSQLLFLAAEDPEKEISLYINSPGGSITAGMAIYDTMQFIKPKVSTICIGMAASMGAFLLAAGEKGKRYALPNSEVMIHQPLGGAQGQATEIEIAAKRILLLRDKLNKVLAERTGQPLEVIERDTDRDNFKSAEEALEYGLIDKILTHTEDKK
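Buffer: 100 mM Tris/HCl pH8, 100 mM KCl, 0.05% low protease BSA, 2.5% glycerol, 0.01% Tween-20. ClpP 10 microg/mL final; 20 min RT; delta FRET normalized to ADEP and DMSO controls.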
A549 tox: Nrf2 qHTS screen for inhibitors: counterscreen for cytotoxicity; A549 ARE-Fluc cells, CellTiter-Fluor viability, 18-24 h; Potency, µM (titrated, usually from 46 µM), for the others: at the top dose activity change, negative = cytotoxicity, hits mostly inhibitors; 0.16% of 390,000 active; AID 504648, 2011; further: potency means the concentration at half of the fitted maximal effect; on the % scale 0 is the no-effect control and ±100 the full control effect
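Cytotoxicity counterscreen: CellTiter-Fluor fluorescence was measured in A549 ARE_Fluc cells after 18-24 h of compound exposure in a concentration series. The subsequent BugLite luminescent read reports ARE-luciferase activity.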
An asterisk follows results filed as active; ? = inconclusive; . = no result shown; [ ] = dose if it differs, or a comment. Rows were chosen to be rich in hits. Some 3.7% of all compounds tested hit in one or more screens of this group. Unless noted, the call rests on the fitted dose curve; in most records, active means well fitted curve in the direction sought with a large enough effect; inconclusive means small, poorly fitted or top-dose-only effect, or another doubt; inactive means no such curve, though single readings can be large; an effect the other way counts as inactive or inconclusive.

SMILES | Nrf2 inh | miR-21 act | TCR act | Nrf2 ARE act | ClpP mod | A549 tox
CSc1nnc(N2C(=O)C(O)=C(C(=O)c3ccco3)C2c2ccccc2)s1 (centres undefined) | -2.1% | -1.0% | 12.3% | 26.0% | -3.3% | 4.0%
COCCOC(=O)c1sc2nc[nH]c(=O)c2c1C | -15.7% | -8.9% | -0.1% | 0.7% | . | 1.0%
COc1ccc2oc(=O)cc(CN3CCN(Cc4ccc(OC)c(OC)c4OC)CC3)c2c1 | -26.1% | -0.1% | -0.8% | -0.5% | -11.3% | -0.6%
Oc1ccc2ccccc2c1N=Nc1ccccn1 | ? | 21.4% | 11.6% | ? | -1.3% | ?
CCCCNC(=O)c1cc2c(=O)n3cccc(C)c3nc2n(Cc2ccncc2)c1=N | 24.5% | -3.0% | 8.0% | -0.7% | 3.55µM* | ?
Cc1ccc(C(=O)Nc2cccc(S(=O)(=O)N3CCCCC3)c2)cc1[N+](=O)[O-] | 16.4µM* | . | -4.5% | 0.6% | -0.4% | -14.9%
COc1cc(NC(=O)c2ccc(NC(=O)N3CCSc4ncccc43)cc2)cc(OC)c1 | -8.5% | -47.2% | . | 6.5% | 31.6µM* | 3.8%
CC(C)CNS(=O)(=O)c1ccc(NC(=O)Cn2nc(-c3ccc(F)cc3)ccc2=O)cc1 | ? | 3.0% | -0.2%[46.1 µM] | 2.5% | 28.2µM* | -7.2%
CC(/C=N/n1c(C2CCCCC2)n[nH]c1=S)=C\c1ccccc1 | 18.4µM* | -0.1% | -10.4% | -0.7% | -1.9% | .
O=C1C(=Cc2cccc(Cl)c2)Cc2ccccc21 | . | . | . | 10µM* | -0.1% | .
Cc1ccccc1NC(=O)Cn1nnc(C(=O)NCCc2ccccc2)c1N | -1.9% | -17.6% | . | -0.4% | -0.3% | -1.2%
N#Cc1ccc(S(=O)(=O)N2CCN(S(=O)(=O)c3ccc4c(c3)OCCO4)CC2)cc1 | 16.3% | . | . | . | . | -0.9%
O=S1(=O)N=C(Oc2cccc(C(F)(F)F)c2)c2ccccc21 | 4.8% | . | . | . | . | 2.0%
Cc1ccc(S(=O)(=O)NCCc2cn3ccsc3n2)cc1 | . | -4.9% | . | -0.6% | -3.6% | 3.8%
Cc1cccc(NC(=O)CCCCCn2c(=O)[nH]c3ccsc3c2=O)c1 | ? | -7.4% | . | 0.5% | -2.1% | -8.0%
Cc1cc(NC(=O)C(Cl)c2ccccc2)no1 (centres undefined) | ? | 7.2% | 10.8% | 12.6µM* | -4.2% | -4.3%
Cc1cccc(N2CCN(S(=O)(=O)c3ccc4c(c3)CCCN4C(=O)C3CCC3)CC2)c1C | ? | -7.1% | -13.8% | 0.5% | -1.1% | 2.7%
Clc1nc2sccn2c1/C=N/n1cnc2ccccc21 | ? | -34.7% | -5.1% | 3.16µM* | ? | 3.0%
N#CCN(C(=O)CSc1nnc(C2CC2)n1C1CC1)c1ccccc1 | . | . | . | 1.7% | -1.3% | .
CN(CC(=O)Nc1ccc(F)cc1)C(=O)c1ccccc1Sc1ccccc1C#N | -0.1% | . | 1.9% | -0.4% | 0.5% | -7.4%
COC(=O)c1ccccc1NC(=O)COc1ccccc1C(=O)Nc1ccccc1 | . | . | . | . | -16.3% | .
CCOC(=O)C(=O)N=Nc1c(O)[nH]c2ccccc12 | 7.5% | -5.0% | 2.8%[46.1 µM] | -0.6% | 22.4µM* | -3.3%
O=C(Cn1c(=O)nc(-c2ccccc2)c2ccccc21)Nc1ccc(Cl)cc1F | -4.9% | 3.4% | . | -1.1% | -26.2% | -6.6%
CC(C)(C)c1ccc(C(=O)Nc2cccc(C(=O)N3CCOCC3)c2)cc1 | 8.2µM* | 18.7% | 1.4% | 1.7% | -3.0% | ?
COc1ccc(C(=O)NC(=S)Nc2cccc(S(=O)(=O)N3CCOCC3)c2)cc1 | 7.1% | 23.6% | -1.5% | 1.6% | -1.2% | 2.1%
SMILES | Nrf2 inh | miR-21 act | TCR act | Nrf2 ARE act | ClpP mod | A549 tox
CCOCCOC(=O)c1ccc(NC(=O)/C=C/c2ccc(OC)c(OC)c2)cc1 | 1.7% | 2.7% | . | 3.7% | 3.7% | 18.3%
CCOc1ccc(C(=O)C2CCN(CC(=O)Nc3ccccc3N3CCOCC3)CC2)cc1 | 11.6µM* | -3.2% | . | 1.7% | -2.7% | -13.8%[1.84 µM]
COc1cc(C(=O)NCc2cc3ccccc3n2C)cc(OC)c1OC | -15.2% | 12.2% | -0.2% | 0.3% | -0.6% | 3.3%
Cc1c(C(=O)OC2CCCCC2)sc2nc[nH]c(=O)c12 | . | -39.6% | . | 0.1% | 28.2µM* | 5.5%
O=C(NC1CCCc2ccccc21)c1cn2ccccc2n1 (centres undefined) | 20.3% | -27.0% | 3.2% | 4.2% | ? | 2.5%
c1ccc2c(c1)nnn2Cc1nnc2sc(-c3ccc4c(c3)OCCO4)nn12 | 3.0% | -18.6% | 1.2% | 0.7% | 31.6µM* | 1.1%
Cc1ccc2nc3c(cc(C(N)=S)c(=N)n3CCCOC(C)C)c(=O)n2c1 | -3.4% | 17.0% | -5.6% | 0.2% | 22.4µM* | -6.1%
Cc1nc2ccccc2c2oc(C(=O)NCC3COc4ccccc4O3)cc12 (centres undefined) | 16.4µM* | 23.1% | -0.8%[46.1 µM] | -0.7% | -2.1% | -24.5%
COc1cccc(NS(=O)(=O)c2ccc3c(c2)NC(=O)C(C)S3)c1 (centres undefined) | 20.6µM* | 13.1% | 2.0% | 1.9% | -1.4% | -12.9%
COc1ccc(CC(=O)Nc2cc3oc4ccccc4c3cc2OC)cc1 | ? | -85.3% | 5.7%[46.1 µM] | 5.0% | -19.8% | 8.5%
COc1ccc(OC)c(/C=N/NC(=O)CCCC(=O)Nc2cccc(Br)c2)c1 | ? | -0.8% | . | -0.3% | 25.1µM* | -0.5%
Cc1ccc(NC(=O)c2ccc(NC(=O)N3CCSc4ncccc43)cc2)c(C)c1 | 9.7% | -31.9% | . | 3.0% | ? | 1.7%
Cc1nn(C)c(C(=O)N/N=C/c2cccc3ccccc23)c1Cl | 7.3% | -18.2% | -2.5%[46.1 µM] | 4.4% | 14.1µM* | -9.3%
CCc1ccc2occ(CC(=O)Nc3c(C(=O)c4ccccc4)oc4ccccc34)c2c1 | 4.8% | -0.6% | . | 0.9% | 22.4µM* | 5.1%
COC(=O)c1c(NC(=O)c2ccco2)sc(C(=O)N(C)C)c1C | 0.4% | -26.3% | -0.6%[46.1 µM] | 12.6µM* | -3.4% | 0.0%
NC(=O)c1cc2ccccc2o/c1=N\NC(=O)c1ccccc1O | 8.2µM* | -4.4% | -5.8% | 0.0% | -0.5% | -9.5%
